Parameters in all cases: scale not given: direction of the effect not stated beside the values
The target of assay [1] is Protein translocase subunit SecA (Escherichia coli (strain K12)) (UniProt P10408). Description: Assay to Identify E. coli SecA ATPase Inhibitors. Type of assay: functional. Particulars: 30 µM.
Assay [2] concerns the target T1, Ubiquitin-activating enzyme e1, putative (Leishmania donovani (strain BPK282A1)) (UniProt E9BSI1).
T1 sequence (whole entry): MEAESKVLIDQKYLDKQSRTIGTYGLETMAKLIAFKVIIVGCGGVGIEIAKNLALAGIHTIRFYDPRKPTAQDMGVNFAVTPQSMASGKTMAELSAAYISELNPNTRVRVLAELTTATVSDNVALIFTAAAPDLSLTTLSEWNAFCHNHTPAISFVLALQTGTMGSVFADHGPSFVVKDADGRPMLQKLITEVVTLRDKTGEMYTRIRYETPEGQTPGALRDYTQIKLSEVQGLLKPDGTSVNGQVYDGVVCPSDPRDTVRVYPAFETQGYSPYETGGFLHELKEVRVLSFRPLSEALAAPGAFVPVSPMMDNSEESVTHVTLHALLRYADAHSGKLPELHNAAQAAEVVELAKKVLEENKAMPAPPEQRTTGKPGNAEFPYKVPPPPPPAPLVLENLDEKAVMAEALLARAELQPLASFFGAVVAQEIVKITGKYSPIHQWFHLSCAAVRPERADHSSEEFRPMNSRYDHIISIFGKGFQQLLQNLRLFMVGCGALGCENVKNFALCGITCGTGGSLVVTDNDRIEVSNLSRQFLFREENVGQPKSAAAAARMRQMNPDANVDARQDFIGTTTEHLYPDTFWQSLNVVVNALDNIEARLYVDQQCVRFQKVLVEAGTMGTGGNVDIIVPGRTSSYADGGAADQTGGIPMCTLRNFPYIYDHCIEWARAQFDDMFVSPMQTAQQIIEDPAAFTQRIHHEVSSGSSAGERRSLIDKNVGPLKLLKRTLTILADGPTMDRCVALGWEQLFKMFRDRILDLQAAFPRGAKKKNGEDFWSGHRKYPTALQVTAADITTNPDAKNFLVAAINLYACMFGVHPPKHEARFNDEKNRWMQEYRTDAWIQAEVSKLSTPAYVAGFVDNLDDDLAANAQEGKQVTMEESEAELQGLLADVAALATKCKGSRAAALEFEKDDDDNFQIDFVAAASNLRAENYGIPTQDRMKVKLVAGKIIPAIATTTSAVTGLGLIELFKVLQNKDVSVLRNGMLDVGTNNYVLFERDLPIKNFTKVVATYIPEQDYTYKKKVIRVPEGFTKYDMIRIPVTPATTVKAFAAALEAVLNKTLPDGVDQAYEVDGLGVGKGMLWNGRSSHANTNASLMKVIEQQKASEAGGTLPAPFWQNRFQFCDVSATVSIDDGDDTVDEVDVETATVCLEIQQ
Description: Leishmania donovani Ubiquitin Activating Enzyme (LdE1). Type of assay: functional. Particulars: 30 µM.

Assay [3] has as its target AMP-activated protein kinase, AMPK (Homo sapiens) (UniProt P54646+O43741+P54619+Q9UGJ0+Q9Y478+Q13131+Q9UGI9). The assay can be described thus: AMP-dependent Kinase enzyme assay. An in vitro enzyme assay that detects ADP turnover that is directly proportional to AMPK activity. This uses naive AMPK that is activated during the assay with MK-8722. It is filed as functional. Particulars: 30 µM.

The target in assay [4] is Sialic acid-binding Ig-like lectin 9 (Homo sapiens) (UniProt Q9Y336). The assay can be described thus: Hs-Siglec9 ALPHAscreen SOP 20170721. Particulars: 10 µM.
For assay [5], the system named is Trypanosoma cruzi. The assay can be described thus: Trypanosoma cruzi phosphomannomutase and mannose-1-phosphate guanylyltransferase assay. It is filed as functional. Particulars: 10 µM.
The target in assay [6] is T2, Arginase-2, mitochondrial (Homo sapiens) (UniProt P78540).
T2 sequence (whole entry): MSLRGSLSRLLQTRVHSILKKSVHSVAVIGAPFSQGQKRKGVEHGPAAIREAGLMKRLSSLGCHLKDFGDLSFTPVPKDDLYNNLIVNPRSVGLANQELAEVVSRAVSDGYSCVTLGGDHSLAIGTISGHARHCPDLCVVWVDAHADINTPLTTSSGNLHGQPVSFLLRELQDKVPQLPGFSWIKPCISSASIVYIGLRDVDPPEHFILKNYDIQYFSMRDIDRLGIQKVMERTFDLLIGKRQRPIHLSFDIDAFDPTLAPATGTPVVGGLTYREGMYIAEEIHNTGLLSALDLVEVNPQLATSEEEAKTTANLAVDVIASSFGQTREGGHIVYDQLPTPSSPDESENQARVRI
The assay can be described thus: in vitro enzyme assay to detect the production of urea directly proportional to the activity of Arginase II. Note: in the data most compounds retested in dose-response had high values. Type of assay: functional. Particulars: 33.3 µM.

Assay [7] deals with T3, Proteasome subunit beta (Trypanosoma cruzi) (UniProt O96673).
T3 sequence (whole entry): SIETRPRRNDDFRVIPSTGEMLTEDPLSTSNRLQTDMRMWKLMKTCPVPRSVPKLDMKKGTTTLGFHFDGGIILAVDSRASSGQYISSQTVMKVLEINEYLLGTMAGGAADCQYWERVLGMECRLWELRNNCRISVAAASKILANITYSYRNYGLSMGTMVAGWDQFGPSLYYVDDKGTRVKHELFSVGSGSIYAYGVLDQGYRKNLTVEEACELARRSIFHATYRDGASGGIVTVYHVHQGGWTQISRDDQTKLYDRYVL
The assay can be described thus: Trypanosoma cruzi proteasome chymotrypsin-like activity (TcProtChymo) assay. Note: in the data most compounds retested in dose-response had high values. Type of assay: functional. Particulars: 9.37 µM.

The species entered for assay [8] is Homo sapiens. Description: To identify inhibition of the IFN signalling (Jak-Stat) pathway via expression of an eGFP reporter gene under the control of an IFN-stimulated response element (ISRE) containing MxA promoter. Type of assay: functional. Particulars: 30 µM.
Assay [9] deals with T4, Tyrosyl-tRNA synthetase, putative (Trypanosoma cruzi (strain CL Brener)) (UniProt Q4DSP6).
T4 sequence (whole entry): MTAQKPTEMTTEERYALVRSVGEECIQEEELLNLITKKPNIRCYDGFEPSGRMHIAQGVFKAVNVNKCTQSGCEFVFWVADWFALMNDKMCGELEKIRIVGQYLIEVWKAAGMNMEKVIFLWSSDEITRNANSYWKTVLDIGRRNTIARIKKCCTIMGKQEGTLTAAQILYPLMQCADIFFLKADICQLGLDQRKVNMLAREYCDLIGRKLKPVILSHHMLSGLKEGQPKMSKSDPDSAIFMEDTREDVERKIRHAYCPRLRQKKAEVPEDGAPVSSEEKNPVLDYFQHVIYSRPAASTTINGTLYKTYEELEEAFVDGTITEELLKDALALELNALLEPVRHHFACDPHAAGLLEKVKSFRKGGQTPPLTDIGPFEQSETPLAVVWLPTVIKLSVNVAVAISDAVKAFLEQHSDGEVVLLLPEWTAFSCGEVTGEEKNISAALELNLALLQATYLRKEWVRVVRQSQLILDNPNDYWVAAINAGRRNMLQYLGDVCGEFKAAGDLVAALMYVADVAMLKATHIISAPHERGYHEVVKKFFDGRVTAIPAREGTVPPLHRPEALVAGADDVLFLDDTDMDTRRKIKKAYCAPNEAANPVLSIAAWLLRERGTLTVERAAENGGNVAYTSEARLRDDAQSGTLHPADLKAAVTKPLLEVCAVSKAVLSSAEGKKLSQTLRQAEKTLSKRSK
Description: Trypanosoma cruzi tyrosyl tRNA synthetase (TcYRS) _High Tyrosine SOP. Note: in the data most compounds retested in dose-response had high values. Type of assay: functional. Particulars: 30 µM.

In assay [10] the target is T4, Tyrosyl-tRNA synthetase, putative (Trypanosoma cruzi (strain CL Brener)). Description: Trypanosoma cruzi tyrosyl tRNA synthetase (TcYRS) SOP. Type of assay: functional. Particulars: 30 µM.
For assay [11], the target named is Chromo domain-containing protein 1 (Saccharomyces cerevisiae (strain ATCC 204508 / S288c) (Baker's yeast)) (UniProt P32657). Description: ScCHD-1 Enzyme Inhibition Assay. Note: in the data most compounds retested in dose-response had high values. It is filed as functional. Particulars: 30 µM.

Each structure is given as a SMILES string. For some of these results: Measured potencies and affinities stand elsewhere.

Results on 11 molecules are retold here after ChEMBL document CHEMBL3988442, “University of Dundee, Small-Polar-MMV Screening Library” (2021).

Sequence of Sialic acid-binding Ig-like lectin 9 (Homo sapiens) (Q9Y336 whole entry): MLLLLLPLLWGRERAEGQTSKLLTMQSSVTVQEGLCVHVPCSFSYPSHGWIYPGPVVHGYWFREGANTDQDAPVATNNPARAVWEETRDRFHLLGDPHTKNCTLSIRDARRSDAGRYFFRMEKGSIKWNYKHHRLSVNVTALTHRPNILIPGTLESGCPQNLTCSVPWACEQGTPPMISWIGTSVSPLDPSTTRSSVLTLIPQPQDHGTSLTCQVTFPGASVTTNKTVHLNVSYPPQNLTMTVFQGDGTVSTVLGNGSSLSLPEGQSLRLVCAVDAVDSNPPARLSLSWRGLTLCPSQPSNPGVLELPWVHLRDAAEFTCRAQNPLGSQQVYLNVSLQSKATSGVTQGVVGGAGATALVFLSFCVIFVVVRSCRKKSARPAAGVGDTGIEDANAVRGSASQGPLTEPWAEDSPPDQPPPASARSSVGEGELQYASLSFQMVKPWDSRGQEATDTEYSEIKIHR
Sequence of Protein translocase subunit SecA (Escherichia coli (strain K12)) (P10408 whole entry): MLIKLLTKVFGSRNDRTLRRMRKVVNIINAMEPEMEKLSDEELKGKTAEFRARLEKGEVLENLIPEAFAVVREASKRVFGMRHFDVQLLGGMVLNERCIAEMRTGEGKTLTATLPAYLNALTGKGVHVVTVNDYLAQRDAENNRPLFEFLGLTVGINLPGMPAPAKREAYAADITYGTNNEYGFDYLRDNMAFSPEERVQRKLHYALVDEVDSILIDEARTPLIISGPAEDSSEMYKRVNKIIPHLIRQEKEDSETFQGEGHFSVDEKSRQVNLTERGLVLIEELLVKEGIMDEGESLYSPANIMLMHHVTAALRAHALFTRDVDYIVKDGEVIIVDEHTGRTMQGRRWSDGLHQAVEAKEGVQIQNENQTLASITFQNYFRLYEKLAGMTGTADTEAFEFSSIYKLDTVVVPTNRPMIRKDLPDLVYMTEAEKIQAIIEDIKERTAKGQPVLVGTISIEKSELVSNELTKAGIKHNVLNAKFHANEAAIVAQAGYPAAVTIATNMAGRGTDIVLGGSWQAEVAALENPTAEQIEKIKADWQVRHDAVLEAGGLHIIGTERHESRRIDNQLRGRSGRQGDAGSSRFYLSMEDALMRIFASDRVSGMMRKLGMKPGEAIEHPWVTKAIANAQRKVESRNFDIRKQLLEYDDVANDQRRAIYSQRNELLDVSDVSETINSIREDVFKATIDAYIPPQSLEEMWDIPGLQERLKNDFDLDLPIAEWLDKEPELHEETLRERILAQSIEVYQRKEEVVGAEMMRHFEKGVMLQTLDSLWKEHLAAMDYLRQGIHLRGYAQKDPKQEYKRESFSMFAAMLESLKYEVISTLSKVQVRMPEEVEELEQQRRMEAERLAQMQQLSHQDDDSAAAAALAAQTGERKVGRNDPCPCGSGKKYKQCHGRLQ
Sequence of Chromo domain-containing protein 1 (Saccharomyces cerevisiae (strain ATCC 204508 / S288c) (Baker's yeast)) (P32657 whole entry, the tested form may be a part): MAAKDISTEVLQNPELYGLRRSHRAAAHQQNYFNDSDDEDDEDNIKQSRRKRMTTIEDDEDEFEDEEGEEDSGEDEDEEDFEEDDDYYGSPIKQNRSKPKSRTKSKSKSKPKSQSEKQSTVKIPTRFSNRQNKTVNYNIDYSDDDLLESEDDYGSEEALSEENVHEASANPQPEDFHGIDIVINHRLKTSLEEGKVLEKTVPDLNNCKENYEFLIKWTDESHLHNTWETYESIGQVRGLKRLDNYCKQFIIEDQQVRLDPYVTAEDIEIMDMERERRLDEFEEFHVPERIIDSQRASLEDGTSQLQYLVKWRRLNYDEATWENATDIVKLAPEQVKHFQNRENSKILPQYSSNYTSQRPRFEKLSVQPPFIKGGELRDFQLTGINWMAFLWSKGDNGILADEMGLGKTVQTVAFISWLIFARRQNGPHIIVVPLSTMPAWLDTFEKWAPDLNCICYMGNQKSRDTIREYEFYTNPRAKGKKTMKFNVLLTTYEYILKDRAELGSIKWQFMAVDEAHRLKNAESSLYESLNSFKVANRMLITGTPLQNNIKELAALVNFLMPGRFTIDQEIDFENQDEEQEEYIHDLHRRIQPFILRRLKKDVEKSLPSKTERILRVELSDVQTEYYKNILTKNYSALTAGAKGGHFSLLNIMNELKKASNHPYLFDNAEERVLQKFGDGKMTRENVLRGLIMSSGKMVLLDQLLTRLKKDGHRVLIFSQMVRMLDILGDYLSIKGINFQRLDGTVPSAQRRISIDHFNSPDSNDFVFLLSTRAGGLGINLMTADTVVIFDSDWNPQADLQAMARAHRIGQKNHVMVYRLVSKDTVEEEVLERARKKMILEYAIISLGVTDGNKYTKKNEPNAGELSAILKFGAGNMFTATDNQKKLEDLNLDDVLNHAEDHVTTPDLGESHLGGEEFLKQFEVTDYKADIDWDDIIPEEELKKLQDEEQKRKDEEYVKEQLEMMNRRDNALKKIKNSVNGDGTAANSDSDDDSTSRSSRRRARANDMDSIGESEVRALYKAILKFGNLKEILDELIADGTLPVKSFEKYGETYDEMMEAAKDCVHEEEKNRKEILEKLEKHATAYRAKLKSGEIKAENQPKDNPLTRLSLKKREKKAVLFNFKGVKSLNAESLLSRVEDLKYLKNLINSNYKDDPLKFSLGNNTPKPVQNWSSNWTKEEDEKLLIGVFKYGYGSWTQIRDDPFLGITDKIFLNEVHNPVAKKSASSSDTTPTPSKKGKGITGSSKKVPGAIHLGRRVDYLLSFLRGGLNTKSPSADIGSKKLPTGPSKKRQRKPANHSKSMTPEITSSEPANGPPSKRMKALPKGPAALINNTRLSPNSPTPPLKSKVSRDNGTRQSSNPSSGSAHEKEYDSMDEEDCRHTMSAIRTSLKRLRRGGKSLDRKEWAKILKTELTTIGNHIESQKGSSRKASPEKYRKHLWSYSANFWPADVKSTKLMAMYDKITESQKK

On to `O=C(c1ccc(Cl)o1)N1CCCN(Cc2cscn2)CC1`, for which the Percent Effect is -5.01% in assay [1]; 15.6% in assay [2]; -7.43% in [3]; -4.3% in [4]; 4.02% in [5]; -2.74% in assay [6]. Further, the Percent Effect in assay [7] is 16.1%; in assay [8], 0.576%; in [9], 6.67%; in [10] it was 14.1%; in assay [11], -17.3%.

Consider `CC(C)Nc1nc(N2CCOCC2)nc2c1CN(Cc1ccoc1)CC2`, for which the Percent Effect in assay [1] was -4.76%; in assay [2], 5.33%; in [3], 12.8%; in [4], 1.46%; in [5] it was -1.97%; in assay [6] it was 6.76%. In addition, the Percent Effect in assay [7] is 7.84%; in assay [8] it was 8.61%; in assay [9] it was 7.45%; in assay [10] it was 16.7%; in assay [11] it was -3.95%.

In the case of `Cc1ccc(CC(=O)N2CC[C@@H]3CN(CCN(C)C)CCO[C@@H]3C2)cc1`, the Percent Effect in assay [1] is -0.0347%; in assay [2], 8.11%; in [3], 9.51%; in [4] it was -10.3%; in assay [5], -7.33%; in assay [6], 2.87%. Also, the Percent Effect in assay [7] is 19.7%; in assay [8], 4.98%; in assay [9] it was 4.32%; in assay [10], 5.13%; in assay [11] it was -4.03%.

On to `COc1ccccc1CC(=O)NCc1c(C)nc2cc(=O)[nH]n2c1C`, for which the Percent Effect in [1] is -2.98%; in [2], 0%; in assay [3], -13.8%; in assay [4], 9.27%; in assay [5] it was 3.01%; in assay [6], 1.53%. For the same molecule, the Percent Effect is 8.02% in assay [7]; 7.43% in assay [8]; 4.41% in assay [9]; 7.32% in [10]; -7.8% in [11].

Take `CCN(CC(=O)NC(C)C)S(=O)(=O)N1CCCCCC1`: the Percent Effect in [1] was -2.15%; in [2], 16.2%; in [3], -3.94%; in [4], 11.8%; in assay [5], 2.64%; in assay [6], 3.23%. Further, the Percent Effect is 12.3% in [7]; 5.69% in assay [8]; 3.23% in assay [9]; 16.1% in assay [10]; -10.9% in assay [11].

`O=C(CCc1cccs1)N1CCCCC1Cn1cccn1` (stereo unspecified): the Percent Effect in [1] was -6.87%; in assay [2], 10.4%; in assay [3], -2.34%; in assay [4], -15.4%; in assay [5], 5.19%; in [6] it was -1.47%. The Percent Effect is 10.4% in assay [7]; 1.69% in assay [8]; 5.71% in [9]; 21.2% in assay [10]; -15.9% in [11].

With `Cn1cc(CN2CCCN(C(=O)c3ccc4c(c3)COC4)CC2)cn1`, the Percent Effect in [1] is -5.64%; in assay [2], 18.4%; in assay [3], -1.04%; in [4], 13.2%; in assay [5], -3.27%; in [6], -2.16%. Moreover, the Percent Effect in assay [7] is 12.6%; in [8] it was 8.45%; in assay [9], 7.39%; in assay [10], 11.1%; in [11], -0.916%.

In the case of `COCCN1CCC2(CCCN(C(=O)c3cnoc3C)C2)C1=O` (stereo unspecified), the Percent Effect in [1] is 0.295%; in [2] it was 8.22%; in [3], 3.34%; in assay [4] it was 5.08%; in assay [5], -6.55%; in assay [6], -3.19%. The Percent Effect is 12.2% in assay [7]; 0.796% in [8]; 4.17% in assay [9]; 3.7% in assay [10]; -5.73% in assay [11].

As for `CC(=O)c1ccc(C(=O)NCCCOC(C)c2ccccc2)s1` (stereo unspecified), the Percent Effect was -1.12% in assay [1]; 7.89% in assay [2]; 0.104% in [3]; -8.61% in assay [4]; 1.07% in assay [5]; -8.28% in [6]. In addition, the Percent Effect in assay [7] was 13.9%; in assay [8] it was 21.8%; in assay [9], -3.19%; in assay [10] it was 10.4%; in [11] it was -1.78%.

For `N#CCCN(C(=O)CN1CCCC1Cc1ccccc1)c1ccccc1` (stereo unspecified), the Percent Effect was -5.2% in [1]; 2.7% in [2]; -1.32% in assay [3]; 26.1% in [4]; 4.1% in assay [5]; 10.8% in assay [6]. Further, the Percent Effect in assay [7] is 5.33%; in assay [8], 0.149%; in assay [9], 11.9%; in assay [10], 13.4%; in assay [11], -6.86%.

Consider `COc1ccc(C(=O)Nc2cnn(CC(=O)NC3CCCC3)c2)c(O)c1`, for which the Percent Effect in assay [1] was -2.21%; in assay [2] it was 13.7%; in assay [3], -8.3%; in assay [4], 5.57%; in assay [5], 3.77%; in [6] it was 0.798%. Besides, the Percent Effect in [7] is 9.16%; in [8] it was -10.3%; in assay [9], 11.5%; in [10] it was 25.9%; in assay [11], -3.82%.
